Experimental findings from PubChem BioAssay (NCI) are described below.

SMILES strings stand for the structures. This is part of a sample that, as a whole, favours compounds with a hit. Of some 83,000 tested, about 20% had one in any assay.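 Percent growth is the endpoint: 0 to 100 indicates growth inhibition (40 means 60% inhibition), 0 means no net growth, and negative values indicate cell death.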 Calls of active or inactive are those of the source. How the source made its calls: active means growth percent below 10; inactive means the rest.

This assay has as its system T-47D breast. As to the kind of experiment: NCI-60 one-dose screen, 48 h (100 = growth as untreated, 0 = no growth, -100 = all killed). The settings on record: 10 µM unless noted.
Regarding `C#C[C@]1(O)CC[C@H]2[C@@H]3CC=C4c5sc(-c6cccc(F)c6)nc5CC[C@]4(C)[C@H]3CC[C@@]21C`, the growth is 65.4% (inactive).
For `COc1ccc(NS(=O)(=O)c2ccc(-c3cnc(C4CC4)o3)cc2)cc1Cl`, the growth was 30.3% (inactive).
Consider `Cc1cc(=O)n2nc(-c3c[nH]c4ccccc34)sc2n1`, for which the growth is 92.2% (inactive).
On to `CCN1C(=O)N(CC)C2SC(N/N=C/c3ccccc3)=NC21` (stereo not drawn), for which the growth was 64.8% (inactive).
Turning to `CC1=C2C(=C[C@@](C)(COS(N)(=O)=O)[C@@H]2O)C(=O)[C@](C)(O)C12CC2`, the growth was 71.8% (inactive).
Take `CCNCc1c(-c2cccc(OC(F)(F)F)c2)[nH]c2ccc(N3CCCC3)cc2c1=O`: the growth was 28.9% (inactive).
As to `CN(C)c1ncc(/C=C2\SC(=S)N(Cc3ccccc3Cl)C2=O)s1`, the growth was 96.9% (inactive).
On to `O=C(CN1C(=O)S/C(=C\c2ccccc2)C1=O)Nc1ccc(C(=O)/C=C/c2cc3ccccc3nc2Cl)cc1`, for which the growth was 54.6% (inactive).
`O=S(=O)(Nc1ccc(C2CC2)cc1)c1ccc(-c2cnc(C3CC3)o2)cc1`: the growth is 51.5% (inactive).
`Oc1ccc(-c2nnc(SCc3ccc(O)c4ncccc34)o2)cc1`: the growth is 11.1% (inactive).
As to `C#C[C@]1(O)CC[C@H]2[C@@H]3CC=C4c5sc(-c6ccc(OC)cc6)nc5CC[C@]4(C)[C@H]3CC[C@@]21C`, the growth was 73.6% (inactive).
In the case of `CCCC(=O)NC(c1cccnc1)c1cc(C(C)=O)c2cccnc2c1O` (stereo not drawn), the growth is 41.7% (inactive).
`CC(=O)Nc1ccc(NC(=O)Nc2cccc(-c3nc(-c4ccc(NC(=O)c5cccs5)cc4Cl)no3)c2)cc1C(F)(F)F`: the growth is -59.4% (active).
